Compounds without any hit were thinned out: in the full panel of roughly 83,000, 20% have a hit.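 Percent growth is the endpoint: 0 to 100 indicates growth inhibition (40 means 60% inhibition), 0 means no net growth, and negative values indicate cell death.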 A number with no mark means an inactive call. The source made the active and inactive calls. The calls were made as follows: active = growth percent below 10; inactive = the rest.
Each compound was assayed on SR leukemia (assay: NCI-60 one-dose screen, 48 h (100 = growth as untreated, 0 = no growth, -100 = all killed)). Settings: 10 µM unless noted.

| Compound | growth |
| --- | --- |
| O=C1c2c(c3c4ccccc4[nH]c3c3ccc4ccccc4c23)C(=O)N1CCN1CCNCC1 | -13.3% (active) |
| CC(C)=CCCC(C)c1ccc(C)c2c1OCN(CCCCCO)C2 (stereo not given) | 66.6% |
| COc1ccc(/C=N/NC(=O)c2ccc(-n3cc(-c4ccccc4)nn3)cc2)cc1OC | 111% |
| CCN(CC)S(=O)(=O)c1ccc(S(=O)(=O)N2CCC[C@@H](C(=O)N3CCN(c4nc(C(C)C)no4)CC3)C2)cc1 | 31.6% |
| Cc1cc(N2CCN(CC(=O)Nc3ccc4c(ccn4C)c3)CC2)nc(N2CCCCCC2)n1 | 122% |
| COc1ccc(Nc2ncc(Br)c(NCCCNC(=O)c3cccs3)n2)cc1 | 31.5% |
| NC(=O)C(=O)c1ccccc1NC=O | 113% |
| N#Cc1ccc2c(c1)C(=O)c1c-2n(CCCN)c(=O)c2cc([N+](=O)[O-])ccc12 | -52% (active) |
| c1ccc(Cn2cc3c(c2)-c2oncc2CC3)cc1 | 39.3% |
| O=C(CSC(=S)n1cnnc1)NC(=O)c1ccccc1 | 85.3% |
| O=C1/C(=C\c2ccc3nccnc3c2)SC(=S)N1CCc1ccc(O)cc1 | 68.9% |
| COc1c(B(O)O)cccc1-c1nc2c(F)cc3[nH]ncc3c2c2c1CCCC2 | 1.26% (active) |
| COc1c(B(O)O)cccc1-c1cc(C)c2c(ccc3[nH]ncc32)n1 | 27.5% |
| CSc1nnc(-c2cc3c([nH]c4ccccc43)c(-c3cccc(O)c3)n2)n1-c1ccccc1 | 21.7% |
| C=C1C(=O)O[C@H]2[C@H]1CC/C(Cn1cc(-c3ccccc3)nn1)=C\CC[C@@]1(C)O[C@@H]21 | 3.11% (active) |

From PubChem BioAssay (NCI)
